Bioassay records: PubChem BioAssay, National Center for Advancing Translational Sciences (NCATS)
Sampled rows, rich in hits. Any-hit rate of the full collection: about 2.4%.
D2 ag-1 – HTS Assay for Allosteric Agonists of the Human D2 Dopamine Receptor: Primary Screen for Agonists. activation, % at 2 µM. HEK293 T-REx D2 cells, calcium flux agonist mode. D(2) dopamine receptor (Homo sapiens), P14416. hit rate 0.53% among 340,000;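 active = activation over 3 SD above normal in the single-dose calcium agonist read, cut at about 30% in these data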; also: 0% is about no effect
Target sequence (P14416 whole entry, looked up): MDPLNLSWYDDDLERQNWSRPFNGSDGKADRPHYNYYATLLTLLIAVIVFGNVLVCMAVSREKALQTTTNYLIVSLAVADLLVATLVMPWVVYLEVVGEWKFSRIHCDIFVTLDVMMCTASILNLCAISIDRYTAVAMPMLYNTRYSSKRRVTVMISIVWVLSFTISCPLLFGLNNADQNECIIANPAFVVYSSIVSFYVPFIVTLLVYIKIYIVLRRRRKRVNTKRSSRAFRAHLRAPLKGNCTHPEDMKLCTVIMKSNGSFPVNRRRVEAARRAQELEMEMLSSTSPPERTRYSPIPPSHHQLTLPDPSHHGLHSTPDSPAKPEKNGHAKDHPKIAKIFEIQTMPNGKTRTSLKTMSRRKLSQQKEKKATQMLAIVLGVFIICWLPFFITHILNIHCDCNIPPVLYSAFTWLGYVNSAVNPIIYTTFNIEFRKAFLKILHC
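Tetracycline-induced HEK293 T-REx cells with force-coupled D2 receptor, plated overnight at 30 C, loaded with no-wash calcium dye. After a 10 s baseline, compound was pin-added and calcium flux read kinetically for 180 s; calcium rises flagged agonists.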
D2 ag-2 – Beta-Arrestin HTS for Positive Allosteric Modulators of the Human D2 Dopamine Receptor: Agonists | D(2) dopamine receptor (Homo sapiens), P14416 | DiscoveRx PathHunter D2 beta-arrestin, luminescence, 90 min; 100% = 57 uM dopamine signal | activation, % (concentration not given with the values) | hit rate 0.084% among 360,000 | AID 624465, 2012; in the data active = activation above about 40%; inconclusive = between about 15% and that limit
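DiscoveRx PathHunter D2 beta-arrestin cells (2,100/well) attached overnight, then compound-stimulated 90 min at 37 C in HBSS/10 mM HEPES/0.1% Tween-20 buffer; beta-galactosidase complementation read by luminescence after 1 h at ambient temperature. Dopamine 57 uM final (EC100) as control.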
D2 PAM-1 – Beta-Arrestin HTS for Positive Allosteric Modulators of the Human D2 Dopamine Receptor: Potentiators. hit rate 0.23% among 360,000. DiscoveRx D2 beta-arrestin cells, luminescence, 90 min; 100% = 57 uM dopamine signal. D(2) dopamine receptor (Homo sapiens), P14416. potentiation, % (test concentration not listed). AID 624464, 2012; in the data active = potentiation above about 50%; inconclusive = mostly about 30% to 49%
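PathHunter D2 cells, attached overnight at 37 deg C, received compound in DMSO plus dopamine at EC20 (50 nM final) for 90 min at 37 deg C. Beta-arrestin recruitment was read as luminescence after 1 h with detection reagent at ambient temperature.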
D2 antag – HTS Assay for Allosteric Antagonists of the Human D2 Dopamine Receptor: Primary Screen for Antagonists; inhibition, % at 10 µM; HEK293 TREx D2 cells, calcium flux, dopamine EC80; D(2) dopamine receptor (Homo sapiens), P14416; hit rate 2% among 340,000; in the data active = inhibition above about 30%; inactive = below that, where a call was filed; also: 0% is about no effect
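Inhibition of EC80 dopamine-driven calcium flux, recorded kinetically, defines activity here; cells are a tetracycline-induced HEK293 T-REx line expressing force-coupled D2.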
D2 PAM-2 – HTS Assay for Positive Allosteric Modulators of the Human D2 Dopamine Receptor: Primary Screen for Potentiators; HEK293 T-REx D2, calcium flux, EC20 dopamine potentiation; D(2) dopamine receptor (Homo sapiens), P14416; hit rate 0.34% among 340,000; potentiation, % at 10 µM;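 active = potentiation over 3 SD above the plate norm, cut at about 30% in these data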; also: 0% is about no effect
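Potentiation of an EC20 dopamine calcium response is measured in a force-coupled, tetracycline-inducible Hek293 Trex D2 line. Compound-only kinetic reads over 180 s flag agonists before dopamine addition.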
An asterisk follows results filed as active; ? = inconclusive; . = no result given.

SMILES	D2 ag-1	D2 ag-2	D2 PAM-1	D2 antag	D2 PAM-2
O=S(=O)(N/N=C/c1ccc(N2CCOCC2)cc1)c1ccc(Br)cc1	0.1	-2.2	-8.4	1.9	30.9*
Oc1cccc(CN2CCCCC2)c1	0.7	-3.3	-6.8	56.4*	-13.2
Oc1ccccc1N1CCN(CC(O)COC2CCCc3ccccc32)CC1 (configuration not stated)	10.9	-1.3	-7.9	40.1*	-21.7
Cc1ccc2c(c1)cc(CN(Cc1ccco1)C(=O)COc1ccccc1)c1nnnn12	2.0	-0.9	-17.1	23.5	-1.2
O=C1NC[C@@H](Cc2cccc3ccccc23)N(CC2(c3ccccc3)CC2)C1=O	0.2	-1.0	2.5	11.9	32.4*
NS(=O)(=O)c1ccc2c(c1)C(=NO)c1cc(S(N)(=O)=O)ccc1-2	1.0	7.6	-3.5	-6.5	-6.2
CCN1C(=O)/C(=C\C=C\c2ccccc2[N+](=O)[O-])SC1=S	0.4	0.7	-2.1	-1.4	-2.7
COc1cc(C(C)=O)ccc1OCC(=O)N1CCCC1c1ccc2c(c1)OCCCO2 (configuration not stated)	.	-0.6	-3.3	.	.
COc1cc(CCCN[C@H](CN)Cc2ccccc2)cc(OC)c1OC	-1.6	-3.9	-23.4	-2.3	14.2
CCCC(=O)OC1=CN(Cc2ccccc2)S(=O)(=O)c2ccccc21	-0.1	.	.	.	-7.7
O=C1N/C(=C/c2cccs2)C(=O)N1Cc1ccccc1F	0.0	-4.9	-1.3	2.8	18.9
CCc1ccccc1N(c1nc(-c2ccc(OC)c(OC)c2)no1)c1nc(-c2ccc(OC)c(OC)c2)no1	0.4	.	.	.	6.9
COc1ccc2c(c1)CCc1sc(NC(=O)c3ccco3)nc1-2	-0.8	4.6	4.0	-2.2	30.2*
CCCCc1ccc(NC(=S)NCCc2ccc(F)cc2)cc1	0.2	0.2	-10.8	30.5*	-25.0
CCOC(=O)Nc1sc(NS(=O)(=O)c2ccccc2)nc1C	0.1	12.3	86.4*	0.6	-6.4
CC(=O)Nc1ccc(N/C(N)=N/c2nc(C)cc(C)n2)cc1	1.7	-7.0	-9.0	15.1	-4.1
COc1ccc(N2C(=O)C(Cl)=C(N3CCCC(C)C3)C2=O)cc1 (configuration not stated)	-0.8	-3.9	9.7	-15.3	2.6
Cn1c(CN2CCN(c3ccccc3NS(C)(=O)=O)CC2)nc2ccccc21	0.6	-4.1	-23.6	32.5*	-18.1
COc1ccc(C(CCN2CCCC(C)C2)c2c(OC)cc(OC)c3c2OC(=O)CC3c2cc(OC)c(OC)c(OC)c2)cc1 (configuration not stated)	0.0	2.4	-23.4	52.0*	-27.3
COc1cc2c(cc1Cl)/C(=C\CCN(C)C)c1ccccc1S2	2.0	-3.2	-49.3	36.5*	-22.4
Cc1cccc(N2CCN(CC3CCCCC3)CC2)c1C	0.5	-3.9	-5.0	73.3*	-37.6
CCc1ccc(C2=C(C)C(N3CCC(C(=O)Nc4ccc(F)cc4)CC3)=NS2(=O)=O)cc1	0.7	.	.	.	2.1
CCCOc1ccc(/C=C2\SC(N)=NC2=O)cc1OC	-0.8	-0.7	-4.9	65.7*	-10.2
COc1ccc(S(=O)(=O)N2CCCCCC2)cc1C(=O)N(C)Cc1ccc(Cl)cc1Cl	2.4	0.1	6.9	46.9*	-13.9
C=CCc1cc(Cl)ccc1OCCOCCNCCOC	0.8	-3.4	-15.7	4.0	-20.1
SMILES	D2 ag-1	D2 ag-2	D2 PAM-1	D2 antag	D2 PAM-2
CCOc1ccccc1/C=C/c1onc(C)c1S(=O)(=O)N1CCC(C(=O)N(CC)CC)CC1	-0.7	-1.4	-20.5	56.4*	-24.3
CCCCC(=O)NC(=S)Nc1ccccc1C(=O)Nc1ccccc1	-0.7	-4.8	-16.4	3.9	-4.3
CCCCCOc1ccc(Br)cc1/C(C)=N/NC1=NCCN1	-0.3	-4.7	-15.7	17.5	-11.1
CCC(C)NC(=O)c1ccc2nc(CCc3ccccc3)oc2c1 (configuration not stated)	-0.1	.	.	.	-1.5
CCCn1nc(C(=O)NCc2ccc3c(c2)OCO3)c2ccccc2c1=O	-1.2	10.7	-6.1	5.4	38.7*
COc1ccc(C(=O)Nc2c(O)ccc3ccccc23)cc1OC	.	-0.1	17.1	.	.
O=C(CC12CC3CC(CC(C3)C1)C2)NCC(c1ccc(F)cc1)N1CCOCC1 (configuration not stated)	2.6	0.6	-4.4	40.1*	3.1
COc1ccccc1N1CCN(CCCN2CC(=O)N3CCCCC3C2=O)CC1 (configuration not stated)	.	0.2	-21.2	.	.
N=C1/C(=C\c2coc3ccccc3c2=O)C(=O)N=C2SC=CN12	116.6*	-5.1	-18.8	-0.3	-3.7
COc1ccc(Oc2coc3cc(OC(=O)c4cccs4)ccc3c2=O)cc1	-0.4	0.3	-3.9	-19.2	36.6*
CC(=O)N1CCN(C(C)=O)C1c1ccccc1	-0.2	-3.3	-0.9	-12.4	3.3
CC(C)=C1C2CCC1C(C(=O)NCCc1ccccc1)C2C(=O)O (configuration not stated)	39.4*	0.6	-9.8	-37.7	-10.8
CC1CCC/C(=C\Nc2ccc(O)cc2)C1=O (configuration not stated)	0.2	13.0	53.9*	5.9	9.6
CCC1CN(C(=O)N2CCC(C(=O)NCc3ccc(OC)cc3OC)CC2)c2cc(C)ccc2O1 (configuration not stated)	0.8	.	.	.	-8.1
COC(=O)NCC(c1cccnc1)N1CCOCC1 (configuration not stated)	0.0	-5.6	-10.3	24.8	-0.6
O=C(NCCc1nc2ccccc2n1Cc1ccc(F)cc1)c1ccco1	-0.1	.	.	.	-0.9
Cc1ccc(S(=O)(=O)NCCc2csc3nc(-c4ccccc4C)nn23)cc1	0.0	.	.	.	-4.9
Cc1nc(N2CCOCC2)[nH]c(=O)c1C(O)C(Cl)(Cl)Cl (configuration not stated)	0.7	-4.3	-7.7	48.1*	-4.3
COC(=O)c1ccc(CNC(=O)c2ccc(S(=O)(=O)N(C)c3ccccc3OC)cc2)cc1	0.5	9.6	0.0	48.6*	-20.8
NC(=O)C1(N2CCCCC2)CCN(c2ccc3nnc(-c4ccccc4)n3n2)CC1	-0.3	?	-3.5	-13.4	31.8*
CCOc1cccc(CN2CCCC(N3CCc4ccccc4C3)C2)c1O (configuration not stated)	-0.9	-5.8	-24.0	-18.9	11.9
Cn1c(NCC(O)c2ccccc2)nc2c1c(=O)n(Cc1ccc(Cl)cc1)c(=O)n2C (configuration not stated)	0.4	-1.9	-1.7	-13.3	4.5
Cc1nc(Nc2cccc(O)c2)c2oc3ccccc3c2n1	0.9	2.8	-14.7	32.6*	0.9
